In the supplement of paper PMC6089552:
Screen size: about 3,200 compounds; about 300 (9.4%) showed activity. What follows is part of a selection rich in actives, with near analogues and random picks from the rest.

Test system: A673/TR/shEF
Test: cell viability (LOESS-normalised, relative to median of negative controls) (log2 ratio); higher = more viable cells (less compound effect), active = hit call of the paper (over 3 MAD below the median)
Conditions: treatment time: 72 h
Procedure, shortened: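 A673/TR/shEF Ewing sarcoma cells were plated at 1,500 per well in 384-well plates and cultured with or without doxycycline, added 24 h before compounds, to induce EWS-FLI1 shRNA knockdown. Library compounds at two or more concentrations, alongside DMSO controls, were applied for three days. Cell viability was measured by CellTiter-Glo luminescence on an Envision reader. Readings were LOESS-corrected per plate, divided by the median of negative controls and log2-transformed, and hits were wells lying at least three median absolute deviations from the median of all screened wells.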

[1] = 0.25 µM, library screen: screen1, EWS-FLI1 expression: high (no doxycycline)
[2] = 0.25 µM, library screen: screen1, EWS-FLI1 expression: low (doxycycline-induced shRNA knockdown)
[3] = 0.25 µM, library screen: screen2, EWS-FLI1 expression: high (no doxycycline)
[4] = 0.25 µM, library screen: screen2, EWS-FLI1 expression: low (doxycycline-induced shRNA knockdown)
[5] = 2.5 µM, library screen: screen1, EWS-FLI1 expression: high (no doxycycline)
[6] = 2.5 µM, library screen: screen1, EWS-FLI1 expression: low (doxycycline-induced shRNA knockdown)
[7] = 2.5 µM, library screen: screen2, EWS-FLI1 expression: high (no doxycycline)
[8] = 2.5 µM, library screen: screen2, EWS-FLI1 expression: low (doxycycline-induced shRNA knockdown)
[9] = 0.103 µM, library screen: screen3, EWS-FLI1 expression: high (no doxycycline)
[10] = 0.103 µM, library screen: screen3, EWS-FLI1 expression: low (doxycycline-induced shRNA knockdown)
[11] = 0.308 µM, library screen: screen3, EWS-FLI1 expression: high (no doxycycline)
[12] = 0.308 µM, library screen: screen3, EWS-FLI1 expression: low (doxycycline-induced shRNA knockdown)
[13] = 0.926 µM, library screen: screen3, EWS-FLI1 expression: high (no doxycycline)
[14] = 0.926 µM, library screen: screen3, EWS-FLI1 expression: low (doxycycline-induced shRNA knockdown)
[15] = 2.8 µM, library screen: screen3, EWS-FLI1 expression: high (no doxycycline)
[16] = 2.8 µM, library screen: screen3, EWS-FLI1 expression: low (doxycycline-induced shRNA knockdown)
[17] = 8.3 µM, library screen: screen3, EWS-FLI1 expression: high (no doxycycline)
[18] = 8.3 µM, library screen: screen3, EWS-FLI1 expression: low (doxycycline-induced shRNA knockdown)
[19] = 25 µM, library screen: screen3, EWS-FLI1 expression: high (no doxycycline)
[20] = 25 µM, library screen: screen3, EWS-FLI1 expression: low (doxycycline-induced shRNA knockdown)
[21] = 0.025 µM, library screen: screen1, EWS-FLI1 expression: high (no doxycycline)
[22] = 0.025 µM, library screen: screen1, EWS-FLI1 expression: low (doxycycline-induced shRNA knockdown)
[23] = 25 µM, library screen: screen1, EWS-FLI1 expression: high (no doxycycline)
[24] = 25 µM, library screen: screen1, EWS-FLI1 expression: low (doxycycline-induced shRNA knockdown)

Measured: cell viability (log2)

O=C(O)CCC(=O)OCC(NC(=O)C(Cl)Cl)C(O)c1ccc([N+](=O)[O-])cc1 (stereo not given)
inactive: 0.025 µM, library screen: screen2, EWS-FLI1 expression: high (no doxycycline) 0.127 | 0.025 µM, library screen: screen2, EWS-FLI1 expression: low (doxycycline-induced shRNA knockdown) 0.0706 | [1] -0.0271 | [2] 0.0474 | [3] 0.193 | [4] -0.0115 | [5] 0.0762 | [6] 0.177 | [7] 0.153 | [8] 0.083 | 25 µM, library screen: screen2, EWS-FLI1 expression: high (no doxycycline) 0.0706 | 25 µM, library screen: screen2, EWS-FLI1 expression: low (doxycycline-induced shRNA knockdown) 0.0478

O=c1c(O)c(-c2cc(O)c(O)c(O)c2)oc2cc(O)ccc12
inactive: [1] 0.128 | [2] -0.0317 | [5] 0.0648 | [6] 0.111

COc1cc(CN2CCN(Cc3cccc(F)c3)CC2)cc2c1OCO2
inactive: [1] 0.0873 | [2] 0.0661 | [5] 0.0312 | [6] 0.0566

COc1ccc(-c2ccc3c(N4CCOC[C@@H]4C)nc(N4CCOC[C@@H]4C)nc3n2)cc1CO
active: [9] -0.268 | [10] -0.292 | [11] -0.621 | [12] -0.525 | [13] -1.05 | [14] -0.821 | [15] -1.66 | [16] -1.37 | [17] -1.89 | [18] -1.59 | [19] -1.94 | [20] -1.78

COc1ccc(-c2ccc3c(N4CCOCC4)nc(N4C[C@@H](C)O[C@@H](C)C4)nc3n2)cc1CO
active: [15] -0.379 | [16] -0.377 | [17] -0.748 | [18] -0.617 | [19] -1.51 | [20] -1.39
inactive: [9] -0.102 | [10] -0.0255 | [11] -0.124 | [12] -0.0614 | [13] -0.171 | [14] -0.169

COc1cc(/C=C2\SC(NC(C)=O)=NC2=O)cc(Br)c1OC
inactive: [1] 0.0313 | [2] 0.0267 | [5] 0.0885 | [6] 0.0962

O=C(O)Cc1cc(I)c(Oc2cc(I)c(O)c(I)c2)c(I)c1
inactive: [1] 0.0518 | [2] 0.0863 | [5] 0.0776 | [6] -0.0191

COC(=O)[C@H](O)[C@H]1C(C)(C)[C@H](O)[C@@H]2CC3=C4CC(=O)O[C@@H](c5ccco5)[C@]4(C)CC[C@@H]3[C@@]1(C)C2=O
inactive: [1] 0.0837 | [2] 0.0423 | [5] 0.0416 | [6] -0.137

COc1ccc(C2NC(=O)NC(C)=C2C(=O)Nc2ccccc2Cl)cc1OC (stereo not given)
inactive: [1] 0.0783 | [2] 0.013 | [5] 0.0736 | [6] -0.0647

CCCCCCCC/C=C/CCCCCCCC(=O)OC(CO)COC(=O)CCCCCCCCCCCCCCC (stereo not given)
inactive: [3] 0.242 | [4] 0.101 | [7] 0.231 | [8] 0.152

CCCCCCCCCCCCCCC[C@H](O)[C@H](N)CO
inactive: [3] 0.153 | [4] 0.105 | [7] 0.146 | [8] 0.102

CCCCCCCCCCCCC/C=C/[C@@H](O)[C@@H](N)CO
active: [23] -4.25 | [24] -4.31
inactive: [21] 0.0541 | [22] 0.028 | [1] 0.0998 | [2] 0.0415 | [3] 0.0615 | [4] 0.0389 | [5] 0.0515 | [6] 0.0695 | [7] 0.162 | [8] 0.0866

CCC(C)n1ncn(-c2ccc(N3CCN(c4ccc(OC[C@H]5CO[C@](Cn6cncn6)(c6ccc(Cl)cc6Cl)O5)cc4)CC3)cc2)c1=O (stereo not given in full)
inactive: [9] -0.00587 | [10] -0.0322 | [11] 0.0158 | [12] 0.0366 | [13] 0.0942 | [14] 0.0808 | [15] 0.0248 | [16] 0.0437 | [17] -0.13 | [18] 0.0912 | [19] 0.0658 | [20] 0.11

COC(=O)C(O)c1ccccc1 (stereo not given)
inactive: [1] 0.0881 | [2] 0.0567 | [5] 0.0992 | [6] 0.015

Nc1ccc2c3c(cccc13)C(=O)NC2=O
active: [3] -0.219
inactive: [4] 0.0582 | [7] 0.0677 | [8] 0.123

COc1cc(/C=C/C=O)cc(OC)c1OC
inactive: [1] 0.0589 | [2] 0.0132 | [5] 0.0586 | [6] 0.0289

OC1C=CC(Br)C(O)C1O (stereo not given)
inactive: [3] 0.12 | [4] 0.141 | [7] 0.0654 | [8] 0.0803

FC(F)(F)c1ccc(/C=C/c2nc(COc3ccc(CCCCn4ccnn4)cc3)co2)cc1
inactive: [10] -0.0943
active: [9] -0.325 | [11] -0.568 | [12] -0.12 | [13] -0.774 | [14] -0.153 | [15] -1.45 | [16] -0.118 | [17] -1.63 | [18] -0.193 | [19] -1.47 | [20] -0.184

CC(=O)OC1CC[C@@]2(C)C(CC[C@H]3[C@@H]4CC=C(C(C)=O)[C@@]4(C)C(=O)C[C@@H]32)C1 (stereo not given in full)
inactive: [1] 0.0289 | [2] 0.0314 | [5] 0.141 | [6] 0.0915

COC(=O)C[C@H]1C(C)(C)[C@H](O)[C@@H]2CC3=C4CC(O)O[C@@H](c5ccoc5)[C@]4(C)CCC3[C@@]1(C)C2=O (stereo not given in full)
inactive: [1] 0.0798 | [2] 0.183 | [5] 0.141 | [6] 0.127

COc1ccc(CCN(C)CCc2ccc(OC)c(OC)c2)cc1OC
inactive: [3] 0.187 | [4] 0.0366 | [7] 0.198 | [8] 0.0294

C[C@H](NCCc1ccc(O)cc1)[C@H](O)c1ccc(O)cc1
inactive: [9] -0.0282 | [10] 0.0403 | [1] 0.119 | [2] 0.0926 | [3] 0.11 | [4] 0.0788 | [11] 0.0762 | [12] 0.0395 | [13] 0.0419 | [14] 0.0833 | [5] 0.157 | [6] 0.125 | [7] 0.0729 | [8] -0.0642 | [15] 0.0463 | [16] 0.0441 | [17] 0.098 | [18] 0.0382 | [19] 0.0513 | [20] 0.0444

COc1ccc(CCNCC(O)c2ccc(O)cc2)cc1OC (stereo not given)
active: [7] -0.721 | [8] -0.108
inactive: [3] 0.167 | [4] -0.0395

CC1(C)C(=O)C=C[C@]2(C)[C@H]3CC[C@@]4(C)[C@H](c5ccoc5)OC(=O)[C@H]5O[C@]54[C@]3(C)C=C[C@@H]12
inactive: [1] 0.0993 | [2] 0.0207 | [5] 0.1 | [6] 0.161

CC(=O)O[C@H]1C[C@@H](OC(C)=O)C(C)(C)C2C[C@@H](OC(C)=O)[C@@]3(C)C4=CC(=O)OC(=O)[C@]4(C)CCC3[C@]21C (stereo not given in full)
inactive: [1] 0.0349 | [2] 0.118 | [5] 0.174 | [6] 0.189

CC1(C)C(=O)[C@@H]2C[C@@]3(O)C4=CC(=O)O[C@@H](c5ccoc5)[C@]4(C)CCC3C(C)(C2=O)[C@H]1CC(=O)O (stereo not given in full)
inactive: [1] 0.0688 | [2] 0.13 | [5] 0.086 | [6] 0.0264

O=C(O)c1ccc(OC2CSC2)cc1
inactive: [1] -0.0489 | [2] 0.0317 | [5] 0.0805 | [6] 0.0727

CC(C)N1C(=O)/C(=C/c2ccc(N(C)C)cc2)SC1=S
inactive: [1] 0.23 | [2] 0.276 | [5] 0.232 | [6] 0.349

O=C1Nc2ccc(I)cc2/C1=C/c1cc(Br)c(O)c(Br)c1
inactive: [21] 0.115 | [22] -0.011 | [1] 0.134 | [2] -0.0458 | [3] 0.275 | [4] 0.0983 | [5] 0.0489 | [6] 0.0445 | [7] 0.0633 | [8] 0.123 | [23] -0.0847 | [24] 0.107

CN(C)c1ccc(/C=C2\C(=O)Nc3ccccc32)cc1
active: [3] -1.84 | [4] -0.565 | [5] -0.163 | [7] -2.61 | [8] -0.918 | [23] -0.158
inactive: [21] 0.182 | [22] 0.00152 | [1] 0.171 | [2] 0.0583 | [6] 0.0499 | [24] 0.195

O=C(O)CN(CC(=O)O)Cc1cc2c(cc1O)Oc1cc(O)c(CN(CC(=O)O)CC(=O)O)cc1C21OC(=O)c2ccccc21
inactive: [1] 0.133 | [2] 0.0463 | [5] 0.15 | [6] 0.0168

COc1ccc(NC(=O)/C(=C/c2cccnc2)NC(=O)c2cccs2)cc1
inactive: [1] 0.123 | [2] 0.163 | [5] 0.1 | [6] 0.101

Brc1ccc(CN2CCN(Cc3ccco3)CC2)cc1
inactive: [1] 0.0694 | [2] 0.0304 | [5] 0.0829 | [6] -0.00775

CC1=C(C(=O)OC2CCCC2)C(c2coc3ccc(Cl)cc3c2=O)C2=C(CCCC2=O)N1 (stereo not given)
inactive: [1] 0.123 | [2] 0.0763 | [5] 0.136 | [6] -0.0126

CC(C)c1c(O)ccc2c1CC[C@H]1C(C)(C)CCC[C@]21C
inactive: [1] 0.0946 | [2] 0.115 | [5] 0.166 | [6] 0.269

CCN(CC)C(=S)SSC(=S)N(CC)CC
active: [1] -1.42 | [2] -0.538 | [13] -4.24 | [14] -2.11 | [5] -2.82 | [6] -1.78 | [7] -4.17 | [8] -0.213 | [15] -4.24 | [16] -4.26 | [17] -4.26 | [18] -4.27 | [19] -4.26 | [20] -4.25
inactive: [9] 0.0335 | [10] 0.117 | [3] 0.112 | [4] 0.121 | [11] -0.158 | [12] 0.0728
